Experimental data: PubChem BioAssay (NCI)
The panel holds about 83,000 compounds, 20% with a hit somewhere; the sample as a whole holds those more often.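 Cell lines were cultured in 96-well plates, exposed to a single compound concentration, and assessed for percent growth 48 hours later.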 A number with no mark means an inactive call. Calls of active or inactive are those of the source. How the source made its calls: active means growth percent below 10; inactive means the rest.

How the values were obtained:
Assay in all cases: NCI-60 one-dose screen, 48 h (100 = growth as untreated, 0 = no growth, -100 = all killed)
Conditions in all cases: 10 µM unless noted
HCT-15 colon = tested on: HCT-15 colon
HT29 colon = tested on: HT29 colon
SNB-75 CNS = tested on: SNB-75 CNS
SNB-19 CNS = tested on: SNB-19 CNS
U251 CNS = tested on: U251 CNS
PC-3 prostate = tested on: PC-3 prostate
SK-MEL-5 melanoma = tested on: SK-MEL-5 melanoma
UACC-62 melanoma = tested on: UACC-62 melanoma
LOX IMVI melanoma = tested on: LOX IMVI melanoma
SK-MEL-28 melanoma = tested on: SK-MEL-28 melanoma
SK-MEL-2 melanoma = tested on: SK-MEL-2 melanoma
EKVX NSCLC = tested on: EKVX NSCLC
SN12C renal = tested on: SN12C renal
UO-31 renal = tested on: UO-31 renal
TK-10 renal = tested on: TK-10 renal
ACHN renal = tested on: ACHN renal
CAKI-1 renal = tested on: CAKI-1 renal
A498 renal = tested on: A498 renal
CCRF-CEM leukemia = tested on: CCRF-CEM leukemia
MOLT-4 leukemia = tested on: MOLT-4 leukemia

Row | SMILES | growth (HCT-15 colon) | growth (HT29 colon) | growth (SNB-75 CNS) | growth (SNB-19 CNS) | growth (U251 CNS) | growth (PC-3 prostate) | growth (SK-MEL-5 melanoma) | growth (UACC-62 melanoma) | growth (LOX IMVI melanoma) | growth (SK-MEL-28 melanoma) | growth (SK-MEL-2 melanoma) | growth (EKVX NSCLC) | growth (SN12C renal) | growth (UO-31 renal) | growth (TK-10 renal) | growth (ACHN renal) | growth (CAKI-1 renal) | growth (A498 renal) | growth (CCRF-CEM leukemia) | growth (MOLT-4 leukemia)
1 | Cc1[nH]nc2ccc3nc(-c4cn[nH]c4C(F)(F)F)c4c(c3c12)CCCC4 | -4.58% (active) | 5.08% (active) | -9.8% (active) | 3.47% (active) | 7.24% (active) | 4.97% (active) | -51.2% (active) | -57.3% (active) | -39.9% (active) | -20.1% (active) | -68.2% (active) | -40.5% (active) | -22.4% (active) | -30.5% (active) | -56.2% (active) | 1.85% (active) | -9.8% (active) | -61.1% (active) | -12.1% (active) | 2.2% (active)
2 | CCCn1c(NC(=O)c2cccc(C(N)=O)c2)nc2cc(CN3CCCCC3)ccc21 | 77.9% | 87.1% | 133% | 113% | 116% | 77% | 88% | 113% | 96.5% | 112% | 115% | 100% | 89% | 67.5% | 92.6% | 77.8% | 53.3% | 170% | 94.7% | 94.8%
3 | O=C(NC(=S)N1CCN(c2ncnc3c2cnn3-c2ccccc2)CC1)c1ccc(F)cc1 | 49.9% | 78% | 53.7% | 84.9% | 85.9% | 71.9% | 56% | 74.2% | 63.4% | 85.6% | 91.6% | 86.2% | 64.9% | 74.4% | 140% | 79.6% | 84.8% | 124% | 63.2% | 45.2%
4 | C/C(=N/O)c1ccc(NC(=O)CSc2nnc(-c3ccc4nc(-c5ccc(Cl)cc5)[nH]c4c3)o2)cc1 | 99.1% | 93.2% | 55.8% | 20.8% | -58.8% (active) | 41% | 11% | 10.5% | -64.4% (active) | -61.5% (active) | 65.1% | 99.8% | 28.8% | 87.7% | 121% | 77.3% | 97% | 158% | 32.5% | 19.6%
5 | O=C(/C=C1\C(=O)N(Cc2ccccc2)c2ccccc21)c1cc2ccccc2oc1=O | 31.8% | 113% | 88% | 102% | 98.4% | 90.7% | 90.2% | 79.5% | 85.2% | 92.1% | 109% | 79.6% | 93% | 42.9% | 84.6% | 17.9% | 69.9% | 144% | 43.6% | 31.9%
6 | O=c1ccc(Cn2c(C(F)(F)F)cc3c(Cl)ncnc32)c[nH]1 | 0.0667% (active) | 78.1% | 13.1% | 47.4% | 98.5% | 78.4% | 6.31% (active) | 19.3% | -61.8% (active) | 40.8% | -86.2% (active) | 95.4% | 47.9% | -88.4% (active) | 111% | -54.5% (active) | 78.1% | 136% | 11.8% | -26.6% (active)
7 | Cc1ccc(Cl)cc1NC(=O)N/C(N)=N/c1nc2ccccc2s1 | -22.4% (active) | -69.5% (active) | -4.17% (active) | 12.5% | -43.8% (active) | 2.99% (active) | -56.9% (active) | -11.4% (active) | -83.3% (active) | 19.6% | -20.6% (active) | 15.8% | -40% (active) | -13% (active) | 14.7% | -50.3% (active) | -2.72% (active) | 5.76% (active) | -6.91% (active) | -8.52% (active)
